Assay outcomes (PubChem BioAssay)
An excerpt weighted towards active compounds, which were near 2.3% of everything screened.
BCLXL inh: Bcl-xL (human) inhibition | inhibition, % at 10.9 µM | GST-Bcl-xL / FITC-Bim BH3 peptide fluorescence polarization | 0.7% of 320,000 active | AID 2129;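 active means inhibition above the mean of all tested compounds plus 3 SD, cutoff set per campaign, cut at about 30% in these data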;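 further: inhibitors lower millipolarization by displacing the labeled peptide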
Bim-Mcl-1: disrupts Bim peptide binding to human Mcl-1; 0.1% of 190,000 active; Bead-based flow cytometry, Bim peptide-Mcl-1 binding; Q07820; inhibition, % at 10 µM; in the data active means inhibition above about 40%
GLD-1 RNA inh: GLD-1-TGE RNA interaction inhibition (C. elegans). Q17339. purified GLD-1 + fluorescein TGE RNA, fluorescence polarization. inhibition, % at 5.96 µM. 0.44% of 320,000 active. AID 2280;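 active means percent inhibition above a per-plate cutoff, the plate mean of test compounds plus 3 SD, cut at about 30% in these data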
Target sequence (Q17339 whole entry, looked up): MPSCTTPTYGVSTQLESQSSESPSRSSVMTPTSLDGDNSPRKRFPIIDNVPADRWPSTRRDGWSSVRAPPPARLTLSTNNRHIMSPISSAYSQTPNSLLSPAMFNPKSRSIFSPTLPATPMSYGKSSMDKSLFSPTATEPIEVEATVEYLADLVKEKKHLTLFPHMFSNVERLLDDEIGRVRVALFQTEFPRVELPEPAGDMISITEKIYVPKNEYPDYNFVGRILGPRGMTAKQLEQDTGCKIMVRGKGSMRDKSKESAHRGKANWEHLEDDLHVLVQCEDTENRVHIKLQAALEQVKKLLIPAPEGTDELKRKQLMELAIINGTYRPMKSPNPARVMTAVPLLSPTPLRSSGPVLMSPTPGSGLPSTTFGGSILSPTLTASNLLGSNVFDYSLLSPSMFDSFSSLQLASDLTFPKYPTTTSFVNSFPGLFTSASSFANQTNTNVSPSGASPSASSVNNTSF
Mcl1 Noxa PPI: Mcl-1/Noxa interaction inhibition | Q07820 | TR-FRET Mcl-1/Noxa peptide binding, 2 h | inhibition, % at 21.7 µM | 1.5% of 220,000 active;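 active means compounds that cut the protein-peptide binding signal by more than 50% relative to plate controls in a single-dose test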;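 further: His-tagged Mcl-1 with rhodamine Noxa BH3 peptide and terbium anti-His antibody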
Mcl1 Bid PPI: disrupts binding of human Mcl-1 to Bid peptide; TR-FRET Mcl-1/Bid-Dy647 peptide binding, 1536-well; 0.97% of 220,000 active; Q07820; inhibition, % at 21.7 µM; AID 1021;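 active means compounds that cut the binding signal by more than half at the single screening dose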;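 further: His-tagged Mcl-1 with europium anti-His antibody binding Bid BH3 peptide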
MCL1 BIM primary: inhibitors of human MCL1 binding to BIM-BH3 peptide; Q07820; GST-MCL1 / FITC-Bim-BH3 fluorescence polarization; inhibition, % at 10.9 µM; 0.68% of 320,000 active; AID 2057;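 active means inhibition above the mean inhibition of all tested compounds plus 3 SD, set per campaign, cut at about 40% in these data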;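 further: higher means more loss of mP so more displacement of Bim peptide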
Bcl-xL conf: Bcl-xL (human) inhibition, MCL1 counter-screen confirmation; GST-Bcl-xL / FITC-Bim BH3 peptide FP binding; shares compounds with MCL1 BIM primary; inhibition, % at 10.9 µM; 54% of 1,700 active;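 active means inhibition above a cutoff equal to the mean inhibition of all tested compounds plus 3 SD, cut at about 30% in these data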
MCL1 BIM confirm: MCL1-BIM-BH3 interaction inhibition, confirmation. shares compounds with MCL1 BIM primary. 61% of 1,700 active. inhibition, % at 10.9 µM. AID 2168. GST-MCL1 / FITC-Bim-BH3 fluorescence polarization;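 active means inhibition above the average of all tested compounds plus 3 SD, cut at about 40% in these data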
Hits are given with their value; 0 = inactive; - = no result given; + = active, no number.

SMILES	BCLXL inh	Bim-Mcl-1	GLD-1 RNA inh	Mcl1 Noxa PPI	Mcl1 Bid PPI	MCL1 BIM primary	Bcl-xL conf	MCL1 BIM confirm
COc1cc(CNn2cn[nH]c2=S)cc(Br)c1OCc1ccccc1F	0	0	0	0	0	0	-	-
CC(C)OC(=O)/C(C#N)=C/c1cn(Cc2ccccc2)c2ccccc12	0	0	0	0	0	0	-	-
Cc1ccc(OCCOCCn2ccnc2)c(Br)c1	0	0	0	0	0	43.6	0	0
Cc1cc(=O)[nH]c(-n2[nH]c3c(c2=O)CCCC3)n1	67	0	53	0	0	71	32	40
O=C1OC(C(=O)O)Cc2ccccc21 (centres undefined)	0	0	0	0	0	64	0	0
CC(/C=N/NC(=O)Cc1cccs1)=C\c1ccco1	0	0	0	0	0	0	-	-
O=C(NC(=S)Nc1ccc(S(=O)(=O)Nc2nccs2)cc1)c1ccc(Br)o1	0	0	0	0	0	0	-	-
O=C(c1ccccc1)c1ccc(O)cc1O	133.8	0	79.4	0	0	153.5	123.1	137.0
O=C1NC(=S)S/C1=C/c1ccc(N2CCOCC2)o1	47	0	0	0	0	65	39	0
CN(Cc1ccccc1)C(=O)CCn1c(=O)c2cccn2c2cccnc21	0	-	0	-	-	0	-	-
COc1ccc(C(=O)C2CCCN(C(=O)c3cccc(N(C)C)c3)C2)cc1OC (centres undefined)	0	-	0	-	-	0	-	-
CC1(NC(=O)CCc2nc3sc4c(c3c(=O)[nH]2)CCCC4)CCS(=O)(=O)C1 (centres undefined)	0	-	0	-	-	42	0	44
CCOc1cc(C(c2c(O)nc(SC)[nH]c2=O)c2c(O)nc(SC)[nH]c2=O)ccc1O	84	-	68	-	-	97	65	76
CC(C)(Oc1ccc(Cl)cc1)C(=O)N1CCN(C(=O)c2ccco2)CC1	0	-	0	-	-	0	-	-
Oc1ccc2nnc3c(Br)cnn3c2c1	174.9	-	144.4	-	-	+	167.5	+
COc1ccc(N2CC(NC(=O)N(C)CCC#N)CC2=O)cc1 (centres undefined)	0	0	0	0	0	0	-	-
CN(C)c1ccc(/C=C(\C#N)C(=O)c2ccccc2)cc1	0	-	0	0	0	0	-	-
O=[N+]([O-])c1cccc(C(=S)N2CCN(c3ccc(F)cc3)CC2)c1	38	0	0	0	0	51	0	0
O=C1/C(=N\S(=O)(=O)c2cccs2)C([n+]2cccc(Cc3ccccc3)c2)=C([O-])c2ccccc21	+	-	179	0	0	+	+	+
COCCNc1nnc(SCC(=O)NNC(=O)c2ccc([N+](=O)[O-])cc2)s1	0	-	0	-	-	74.6	0	0
CC(=O)c1ccc2c(c1)N(CCCN1CCC(CCO)CC1)c1ccccc1S2	0	-	0	-	-	44	0	0
COc1ccc(NC(=O)NCC(C)CSc2ccc(C)cc2)c(OC)c1 (centres undefined)	0	-	0	-	-	0	-	-
CCOc1cc(C2C3=C(CCCC3=O)N(C)C3=C2C(=O)CCC3)cc(Cl)c1O	0	0	0	0	0	50	0	0
COc1ccc(-c2cc(=O)oc3c(O)c(O)ccc23)cc1	0	-	0	-	-	68	72	93
O=C(NC(=S)N1CCCCCC1)c1ccccc1Cl	0	0	0	0	0	0	-	-
SMILES	BCLXL inh	Bim-Mcl-1	GLD-1 RNA inh	Mcl1 Noxa PPI	Mcl1 Bid PPI	MCL1 BIM primary	Bcl-xL conf	MCL1 BIM confirm
COc1cccc(NC(=O)C(=O)N/N=C/c2cc(C)n(-c3ccc(Cl)c(Cl)c3)c2C)c1	0	0	0	0	92.8	0	-	-
COc1ccc(S(=O)(=O)N2CCN(C(=O)C3COc4ccccc4O3)CC2)cc1 (centres undefined)	0	-	0	-	-	89	0	90
O=C(CN(C(=O)CNC(=O)c1ccco1)c1ccc2c(c1)OCO2)NC1CCCCC1	0	0	0	0	82.9	0	-	-
Cc1ccc(C(C)C)cc1OCC(=O)Nc1ccc(N2CCCCC2)cc1	0	-	0	-	-	0	-	-
O=C(NCC(=O)N1CCN(S(=O)(=O)c2ccccc2)CC1)c1ccc(Br)o1	0	-	0	-	-	0	-	-
CN(CC(=O)NCC(=O)Nc1ccc(F)c(F)c1F)C1CCS(=O)(=O)C1 (centres undefined)	0	-	0	-	-	0	-	-
Cn1ccc2cc3c(cc21)CCN3C(=O)Nc1cccnc1	0	-	0	-	-	46	39	50
CCOC(=O)C1(CCc2ccccc2)CCN(C(=O)CCn2cnnn2)CC1	0	0	0	0	0	0	-	-
CCCC(=O)N1CC(=O)Nc2ccc(Br)cc2C1c1ccc(F)cc1 (centres undefined)	0	-	0	-	-	0	-	-
COc1cccc(C(=O)Nc2ccncc2)c1	0	0	0	0	0	45	0	0
Cn1cccc1Cc1nnc(SCC(=O)Nc2cccc(Cl)c2)n1-c1ccc(F)cc1	0	0	0	0	65	0	-	-
CCCOc1cccc(C2C(C(=O)c3ccco3)=C(O)C(=O)N2c2nnc(C)s2)c1 (centres undefined)	41	-	56	-	-	54	56	72
CCN(CC)c1ccc(/C=N/NC(=O)Nc2ccccc2)cc1	0	0	0	0	0	0	-	-
COc1cc(OC)cc(-c2c(C#Cc3ccsc3)c3cc(-c4ccc(C(N)=O)cc4)ccc3n2C)c1	0	-	0	-	-	0	-	-
O=C(OCCN1C(=O)c2cccc3c(N4CCOCC4)ccc(c23)C1=O)c1cccc(Cl)c1	41.1	0	81.3	0	0	66.5	0	0
CCCCn1c(=O)cc(C)n(-c2ccccc2)c1=O	0	-	0	-	-	0	-	-
CC(=O)N1CCc2cc(S(=O)(=O)CCC(=O)NCCc3ccc(C)cc3)ccc21	0	-	0	-	-	0	-	-
COc1ccc(S(=O)(=O)Nc2ccccc2)cc1	0	-	0	-	-	0	-	-
CC(=O)n1cc([C@H]2C=C(C(=O)N3CCN(Cc4ccccc4)CC3)O[C@@H](OCCCCO)C2)c2ccccc21	0	0	0	0	0	70	0	0
COc1ccc(-n2cccc2/C=C2\C(=N)N3N=C(c4ccco4)SC3=NC2=O)cc1	0	0	0	87	81	66	0	81
CC(=O)N1CCc2c(sc(NC(=O)C3CCCN3S(=O)(=O)c3cccs3)c2C(N)=O)C1 (centres undefined)	67	-	115	-	-	64	67	76
